Our source for the outcome and AC50 values is PubChem BioAssay (EPA / NIEHS).

What all share (conditions): mRNA level, 48 h; actives raise or lower the signal
Read-out in assay [1]: Tumor necrosis factor receptor superfamily member 6 (Homo sapiens) (UniProt P25445)
Nature of the assay: LTEA_HepaRG_FAS: Life Technologies and Expression Analysis (LTEA) Assay for Fas cell surface death receptor (FAS) using HepaRG (AID 2283447). The essentials:
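FAS transcript level was measured by TaqMan qRT-PCR against three housekeeping genes after 48 h chemical exposure. Cells were HepaRG, 0.5% DMSO vehicle, with a top concentration of 100 uM and half-log dilutions over eight points, in duplicate.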

Read-out in assay [2]: Fatty acid synthase (Homo sapiens) (UniProt P49327)
Put plainly: LTEA_HepaRG_FASN: Life Technologies and Expression Analysis (LTEA) Assay for Fatty Acid Synthase (FASN) using HepaRG (AID 2283448). The method in brief: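 Differentiated HepaRG cells in serum-free induction medium exposed 48 h in duplicate to eight half-log concentrations, top 100 uM, 0.5% DMSO. FASN mRNA by qRT-PCR normalised to ACTB, GAPDH, POLR2A; bidirectional fit versus DMSO.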

Read-out in assay [3]: Cyclin D2 (CCND2), CCND2 (gene 894)
Nature of the assay: LTEA_HepaRG_CCND2: Life Technologies and Expression Analysis (LTEA) Assay for Cyclin D2 (CCND2) using HepaRG (AID 2283449). The essentials:
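Read-out is CCND2 mRNA level measured by qRT-PCR in human HepaRG liver cells and normalised to three housekeeping genes. Chemicals were applied for 48 h at up to 100 uM, with gain or loss fitted relative to 0.5% DMSO.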

Read-out in assay [4]: Cyclin Dependent Kinase Inhibitor 1A (CDKN1A), CDKN1A (gene 1026)
Nature of the assay: LTEA_HepaRG_CDKN1A: Life Technologies and Expression Analysis (LTEA) Assay for Cyclin Dependent Kinase Inhibitor 1A (CDKN1A) using HepaRG (AID 2283450). The method in brief:
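Cryopreserved HepaRG cells were plated and cultured 48 h, then switched to serum-free induction medium. Chemicals (eight half-log concentrations, top 100 uM, 0.5% DMSO) were applied for 48 h. Lysates underwent qRT-PCR for CDKN1A with housekeeping normalization.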

Read-out in assay [5]: Cyclin D1 (CCND1), CCND1 (gene 595)
Put plainly: LTEA_HepaRG_CCND1: Life Technologies and Expression Analysis (LTEA) Assay for Cyclin D1 (CCND1) using HepaRG (AID 2283451). The method in brief:
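Human liver HepaRG line; 48 h dosing, 8 conc. ≤100 uM, 0.5% DMSO; TaqMan qRT-PCR mRNA, 3 housekeeping genes; bidirectional curve fit vs DMSO.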

Read-out in assay [6]: flavin-containing dimethylaniline monooxygenases 3 (FMO3), FMO3 (gene 2328)
Nature of the assay: LTEA_HepaRG_FMO3: Life Technologies and Expression Analysis (LTEA) Assay for flavin-containing dimethylaniline monooxygenases 3 (FMO3) using HepaRG (AID 2283453).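 As to AC50: differentiated human HepaRG liver cells in serum-free induction medium.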 The method in brief: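 Differentiated HepaRG cells in serum-free induction medium, exposed 48 h in duplicate to 8 half-log concentrations up to 100 uM in 0.5% DMSO. FMO3 mRNA by qRT-PCR, normalized to ACTB, GAPDH, POLR2A; bidirectional fit vs DMSO.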

Read-out in assay [7]: Cytochrome P450 (CYP1A1), CYP1A1 (gene 1543)
Nature of the assay: LTEA_HepaRG_CYP1A1: Life Technologies and Expression Analysis (LTEA) Assay for Cytochrome P450 (CYP1A1) using HepaRG (AID 2283454). The method in brief: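 Induction of CYP1A1 mRNA in a human hepatic cell line was measured 48 h after dosing, with 1 mM phenobarbital as induction positive control and 0.5% DMSO vehicle as baseline for bidirectional curve fitting.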

Read-out in assay [8]: CFLAR gene, CFLAR (gene 8837)
Nature of the assay: LTEA_HepaRG_CFLAR: Life Technologies and Expression Analysis (LTEA) Assay for CFLAR gene using HepaRG (AID 2283455). The essentials:
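HepaRG, 48 h exposure, 8-pt conc-response (100 uM top, half-log), 0.5% DMSO vehicle, duplicates. CFLAR expression by qRT-PCR; ACTB/GAPDH/POLR2A normalization; gain or loss fit vs DMSO baseline.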

Read-out in assay [9]: Forkhead box O1 (FOXO1), FOXO1 (gene 2308)
Nature of the assay: LTEA_HepaRG_FOXO1: Life Technologies and Expression Analysis (LTEA) Assay for Forkhead box O1 (FOXO1) using HepaRG (AID 2283456). The method in brief: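 Readout is FOXO1 transcript level by multiplexed qRT-PCR against three housekeeping genes, curve-fitted in both directions relative to 0.5% DMSO vehicle. Human HepaRG cultures received chemicals for 48 h, up to 100 uM in half-log steps.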

Read-out in assay [10]: growth arrest and DNA damage 45 (GADD45A), GADD45A (gene 1647)
Put plainly: LTEA_HepaRG_GADD45A: Life Technologies and Expression Analysis (LTEA) Assay for growth arrest and DNA damage 45 (GADD45A) using HepaRG (AID 2283458). The method in brief:
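Differentiated HepaRG cells exposed 48 h in serum-free induction medium to 8 concentrations, top 100 uM in half-log steps, 0.5% DMSO. GADD45A mRNA quantified by qRT-PCR, normalized to ACTB, GAPDH and POLR2A; bidirectional fit versus DMSO.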

Read-out in assay [11]: catalase (CAT), CAT (gene 847)
Nature of the assay: LTEA_HepaRG_CAT: Life Technologies and Expression Analysis (LTEA) Assay for catalase (CAT) using HepaRG (AID 2283452). The essentials:
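Expression of CAT was quantified by TaqMan qRT-PCR with ACTB/GAPDH/POLR2A normalization after 48 h chemical exposure of HepaRG. Eight-point half-log series, top 100 uM, in 0.5% DMSO; gain or loss fitted against vehicle.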

Active and inactive are the calls of the source. The calls were made as follows: active = hit-call score of the fitted dose curve at least 0.9, where 1 is the maximum; inactive = score below 0.9.

Chain of Fatty acid synthase (Homo sapiens) (P49327 whole entry, looked up): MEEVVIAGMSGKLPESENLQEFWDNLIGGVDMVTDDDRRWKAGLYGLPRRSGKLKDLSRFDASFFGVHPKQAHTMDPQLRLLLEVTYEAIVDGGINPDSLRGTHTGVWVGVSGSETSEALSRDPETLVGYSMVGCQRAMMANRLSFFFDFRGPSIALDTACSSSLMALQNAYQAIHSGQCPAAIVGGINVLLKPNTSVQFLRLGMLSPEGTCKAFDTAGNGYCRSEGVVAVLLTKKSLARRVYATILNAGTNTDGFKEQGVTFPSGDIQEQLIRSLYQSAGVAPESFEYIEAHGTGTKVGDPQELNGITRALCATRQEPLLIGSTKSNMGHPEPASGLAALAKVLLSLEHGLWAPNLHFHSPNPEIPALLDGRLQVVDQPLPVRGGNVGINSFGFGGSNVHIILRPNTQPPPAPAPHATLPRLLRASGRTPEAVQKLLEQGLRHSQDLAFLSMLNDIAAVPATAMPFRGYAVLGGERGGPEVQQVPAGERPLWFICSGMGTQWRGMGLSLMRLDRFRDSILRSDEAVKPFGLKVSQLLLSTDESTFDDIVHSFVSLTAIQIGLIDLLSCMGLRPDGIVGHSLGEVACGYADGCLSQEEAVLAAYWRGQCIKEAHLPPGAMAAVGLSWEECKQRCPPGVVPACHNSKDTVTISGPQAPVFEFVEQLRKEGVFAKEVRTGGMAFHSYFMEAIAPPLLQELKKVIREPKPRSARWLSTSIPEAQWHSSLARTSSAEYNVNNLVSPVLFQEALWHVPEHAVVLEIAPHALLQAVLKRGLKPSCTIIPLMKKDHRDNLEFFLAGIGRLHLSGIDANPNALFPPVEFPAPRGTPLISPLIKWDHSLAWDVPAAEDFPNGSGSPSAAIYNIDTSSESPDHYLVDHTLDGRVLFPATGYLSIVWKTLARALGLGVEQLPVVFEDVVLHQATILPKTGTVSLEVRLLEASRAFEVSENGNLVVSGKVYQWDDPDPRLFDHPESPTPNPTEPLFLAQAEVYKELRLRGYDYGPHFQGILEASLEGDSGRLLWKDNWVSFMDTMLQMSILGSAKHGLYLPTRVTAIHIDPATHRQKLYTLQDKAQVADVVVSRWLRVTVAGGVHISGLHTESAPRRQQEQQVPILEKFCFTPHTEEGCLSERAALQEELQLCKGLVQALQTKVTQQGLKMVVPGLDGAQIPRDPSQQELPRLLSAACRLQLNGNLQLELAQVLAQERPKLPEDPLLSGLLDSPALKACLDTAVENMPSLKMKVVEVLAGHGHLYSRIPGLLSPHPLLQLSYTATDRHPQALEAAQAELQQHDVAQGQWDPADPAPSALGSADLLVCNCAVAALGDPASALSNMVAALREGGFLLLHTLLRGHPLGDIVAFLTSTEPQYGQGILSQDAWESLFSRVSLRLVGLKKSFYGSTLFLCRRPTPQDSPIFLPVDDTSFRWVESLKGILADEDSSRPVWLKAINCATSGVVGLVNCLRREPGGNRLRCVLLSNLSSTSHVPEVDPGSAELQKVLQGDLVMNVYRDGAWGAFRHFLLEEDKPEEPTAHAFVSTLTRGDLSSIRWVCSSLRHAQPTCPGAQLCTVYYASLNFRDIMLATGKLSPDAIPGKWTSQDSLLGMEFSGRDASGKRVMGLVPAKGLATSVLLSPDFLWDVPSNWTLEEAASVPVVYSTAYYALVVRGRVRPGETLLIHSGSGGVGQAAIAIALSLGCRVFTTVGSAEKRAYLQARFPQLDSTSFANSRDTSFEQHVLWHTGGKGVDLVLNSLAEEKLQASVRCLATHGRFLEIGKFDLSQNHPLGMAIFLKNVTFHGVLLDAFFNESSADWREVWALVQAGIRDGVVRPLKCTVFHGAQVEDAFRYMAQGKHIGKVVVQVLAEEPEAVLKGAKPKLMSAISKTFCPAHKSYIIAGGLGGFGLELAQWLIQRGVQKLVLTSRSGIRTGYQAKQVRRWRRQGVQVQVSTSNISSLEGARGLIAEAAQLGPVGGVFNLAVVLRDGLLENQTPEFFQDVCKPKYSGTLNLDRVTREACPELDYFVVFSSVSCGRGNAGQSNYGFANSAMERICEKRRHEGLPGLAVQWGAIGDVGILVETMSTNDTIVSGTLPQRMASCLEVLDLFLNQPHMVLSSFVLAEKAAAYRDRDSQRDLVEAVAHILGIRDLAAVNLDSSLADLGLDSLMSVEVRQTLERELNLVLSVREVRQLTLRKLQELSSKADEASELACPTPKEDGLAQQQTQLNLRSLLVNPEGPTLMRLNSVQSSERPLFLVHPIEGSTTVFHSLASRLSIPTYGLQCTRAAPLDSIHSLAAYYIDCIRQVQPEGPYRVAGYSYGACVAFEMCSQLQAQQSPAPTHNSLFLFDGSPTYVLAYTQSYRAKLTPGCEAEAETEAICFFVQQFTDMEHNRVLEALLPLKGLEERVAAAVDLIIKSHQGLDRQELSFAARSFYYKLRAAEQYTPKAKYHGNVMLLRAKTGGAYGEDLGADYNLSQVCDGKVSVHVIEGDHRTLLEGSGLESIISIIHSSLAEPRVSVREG

In the case of `[N-]=[N+]=[N-]`, the outcome in assay [1], in assay [2], in assay [3], in assay [5], in assay [7] and in [8] was inactive. The half-maximal activity concentration (AC50) – broadly, the midpoint of the concentration-response curve, whichever way the signal moves – is 74.9 µM (active) in assay [4], 88.5 µM (active) in [6], 76.1 µM (active) in [9] and 88.1 µM (active) in [10].
`ClC(Cl)c1ccccc1`: the compound was called inactive in assay [1], in assay [2], in [3], in assay [4], in assay [5] and in [11]. Also, the compound was called inactive in assay [6], in [8], in [9] and in assay [10]. In addition, the AC50 in assay [7] was 50 µM (active).
For `CC(Cc1ccc(OCC(=O)O)cc1)NCC(O)c1csc(C(F)(F)F)n1` (stereo not given), the outcome in assay [1], in [2], in [3], in [4], in assay [5] and in [6] was inactive. Also, the outcome in assay [8], in [9] and in assay [10] was inactive. Further, in assay [7], the AC50 is 0.0496 µM (active).
Turning to `CCCN(CCC)c1c([N+](=O)[O-])cc(C(C)C)cc1[N+](=O)[O-]`, the figures for the AC50 in assay [1], in [7] and in assay [10] were 12.7 µM (active), 24.5 µM (active) and 0.234 µM (active), respectively. The result in [2], in assay [3], in assay [4], in [5], in assay [6] and in [8] was inactive. Besides, in assay [9], the compound was called inactive.
Turning to `CCOc1ccc(C(C)(C)COCc2cccc(Oc3ccccc3)c2)cc1`, the compound was classed as inactive in [1], in [2], in [4], in assay [5], in [6] and in assay [8]. The compound was called inactive in assay [9] and in assay [10]. Further, the AC50 in assay [7] was 41 µM (active).
For the compound `O=P1(N(CCCl)CCCl)NCCCO1` (stereo not given), the result in assay [1], in [2], in assay [3], in assay [4], in assay [5] and in [6] was inactive. Also, the compound was classed as inactive in [8], in [9] and in [10]. In addition, the concentration at half-maximal activity (AC50) in assay [7] was 50 µM (active).
As to `CCCCN(CCCC)SN(C)C(=O)Oc1cccc2c1OC(C)(C)C2`, the call in assay [1], in [2], in [3], in assay [4], in [5] and in [6] was inactive. For the same compound, the outcome in assay [8], in [9] and in [10] was inactive. The half-maximal activity concentration (AC50) in assay [7] is 50 µM (active).
